21 compounds from PubChem BioAssay (Tox21) can be followed below.

SMILES strings stand for the structures. Inconclusive results are not listed. Activity calls are given as the source filed them. Unless noted, the call rests on the fitted dose curve; in most records, active means well fitted curve in the direction sought with a large enough effect in the repeat runs; inconclusive means weak or mixed curves; inactive means flat fitted curve, though single readings scatter.

Assay [1] is described as follows: qHTS assay to test for compound auto fluorescence at 535 nm (green) in HEK293 cells (AID 720680).
Assay [2] can be described thus: qHTS assay to test for compound auto fluorescence at 460 nm (blue) in HEK293 cell free culture (AID 720681). The essentials:
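Test compounds were pinned into cell-free culture medium (DMEM with 10% FBS) and fluorescence was read directly at Ex/Em 405/460 nm. Signals were expressed as fluorescence equivalents of triamterene, with DMSO vehicle as control.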
(qHTS replaces the single test concentration by a dilution series.)

Assay [3] in a line: qHTS assay to test for compound auto fluorescence at 535 nm (green) in HEK293 cell free culture (AID 720682). The procedure, abridged:
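Intrinsic compound fluorescence is measured in culture medium containing 10% FBS, with excitation at 485 nm and detection at 535 nm, referenced to fluorescein.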

Assay [4] is described as follows: qHTS assay to test for compound auto fluorescence at 590 nm (red) in HEK293 cell free culture (AID 720683). The essentials:
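Tox21 10K library compounds were pinned into cell-free DMEM with 10% FBS and fluorescence was read at excitation 540 nm. Activity is expressed as Rose Bengal sodium equivalency.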

Assay [5] in a line: qHTS assay to test for compound auto fluorescence at 590 nm (red) in HepG2 cell free culture (AID 720684). The procedure, abridged:
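Red fluorescence (540 nm excitation, 590 nm emission) was measured after compound transfer into cell-free MEM supplemented with 10% FBS. Values are equivalencies against Rose Bengal sodium.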

Assay [6] is described as follows: qHTS assay to test for compound auto fluorescence at 460 nm (blue) in HepG2 cell free culture (AID 720685). The essentials:
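Compound (23 nL) or DMSO pinned into cell-free MEM with 10% FBS; blue fluorescence read at 405/460 nm excitation/emission, expressed as auto-fluorescence equivalency to triamterene.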

A short description of assay [7]: qHTS assay to test for compound auto fluorescence at 535 nm (green) in HepG2 cell free culture (AID 720686).
Assay [8] can be described thus: qHTS assay to test for compound auto fluorescence at 460 nm (blue) in HepG2 cells (AID 720687). The essentials:
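Cells (2,000/well in MEM with 10% FBS) attached overnight at 37 C, then were exposed to compound or DMSO for 1 hr at 37 C, 5% CO2. Fluorescence read at Ex/Em 405/460 nm, expressed as triamterene-equivalent signal.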

For assay [9], the target named is Glucocorticoid receptor (Homo sapiens) (UniProt P04150). The experiment in a line: qHTS assay to identify small molecule agonists of the glucocorticoid receptor (GR) signaling pathway (AID 720691; active means well fitted activation curve with a large enough effect in the signal ratio in the repeat runs, not every such curve was filed as active; the % refers to the signal ratio; further: potency means the concentration at half of the fitted maximal effect). To be noted: GR-bla HeLa, beta-lactamase reporter ratio, 18 h; activation: at 62.4 µM (top of the series). The essentials: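 qHTS in GR-bla HeLa cells: 4 h settling at 37 C/5% CO2, 18 h compound incubation at 37 C, 2 h LiveBLAzer B/G FRET substrate at room temperature, fluorescence intensity measured.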
Sequence of Glucocorticoid receptor (Homo sapiens) (P04150 whole entry, looked up): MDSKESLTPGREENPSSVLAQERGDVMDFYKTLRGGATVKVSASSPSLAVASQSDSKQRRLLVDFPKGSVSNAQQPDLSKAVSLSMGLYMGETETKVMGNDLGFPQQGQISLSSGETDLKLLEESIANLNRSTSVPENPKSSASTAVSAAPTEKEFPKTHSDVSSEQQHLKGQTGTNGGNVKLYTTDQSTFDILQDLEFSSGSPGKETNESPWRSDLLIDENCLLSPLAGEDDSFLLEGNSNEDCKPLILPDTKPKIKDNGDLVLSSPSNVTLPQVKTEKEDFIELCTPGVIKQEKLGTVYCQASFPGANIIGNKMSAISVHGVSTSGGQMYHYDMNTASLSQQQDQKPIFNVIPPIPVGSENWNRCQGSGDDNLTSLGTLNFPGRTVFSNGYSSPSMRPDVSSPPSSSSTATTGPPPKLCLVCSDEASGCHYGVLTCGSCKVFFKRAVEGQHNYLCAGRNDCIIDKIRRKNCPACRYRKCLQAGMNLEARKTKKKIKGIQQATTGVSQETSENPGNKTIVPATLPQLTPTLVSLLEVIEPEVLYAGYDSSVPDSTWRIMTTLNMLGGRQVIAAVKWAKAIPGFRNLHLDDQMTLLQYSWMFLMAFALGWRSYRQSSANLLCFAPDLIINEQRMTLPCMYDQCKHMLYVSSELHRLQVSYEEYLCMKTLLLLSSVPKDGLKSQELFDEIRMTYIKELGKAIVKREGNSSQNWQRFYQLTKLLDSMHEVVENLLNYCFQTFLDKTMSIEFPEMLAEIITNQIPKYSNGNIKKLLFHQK

For assay [10] the target is unchanged. In words: qHTS assay to identify small molecule antagonists of the glucocorticoid receptor (GR) signaling pathway (AID 720692; active means well fitted inhibition curve with a large enough effect in the signal ratio in the repeat runs, not every such curve was filed as active; the % refers to the signal ratio). The procedure, abridged: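 Inhibition of glucocorticoid signalling is measured in HeLa cells with a GRE-controlled beta-lactamase reporter; cells are co-treated with compound and 5 nM dexamethasone (final) for 18 h before FRET substrate readout.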

Take `CCN(CC)CCOc1ccccc1OC`: the Potency result in assay [1], in [2], in [3], in assay [4], in assay [5] and in [7] was “inactive” throughout. Also, the Potency entry in assay [9] is “inactive”. Moreover, the compound was classed as inactive in [6] and in [8].
Consider `O=C(c1cc2ccccc2o1)N1CCN(Cc2ccccc2)CC1`, for which the Potency result in [1], in assay [2], in assay [3], in assay [4], in [5] and in [7] was “inactive” in each case. Besides, the Potency entry in assay [9] is “inactive”. For the same compound, the compound was classed as inactive in assay [6] and in [8].
`CC(=O)O[C@]1(C(C)=O)CC[C@H]2[C@@H]3CCC4=CC(=O)CC[C@]4(C)[C@@]3(F)[C@@H](O)C[C@@]21C`: the Potency result in assay [1], in assay [2], in assay [3], in [4], in [5] and in [7] was “inactive” each time. The outcome in assay [6] and in assay [8] was inactive. Moreover, the Potency in assay [9] is 37.9 nM (active).
Regarding `CC(C)(C)NCC(O)CSc1nc(-c2ccc(C(N)=O)s2)cs1` (stereo not given), the Potency result in [1], in assay [2], in assay [3], in assay [4], in assay [5] and in [7] was “inactive” in each case. Moreover, the Potency result in assay [9] is “inactive”. The compound was classed as inactive in assay [6] and in assay [8].
Take `O=C(O)c1cc(O)c2c(c1)[O][Bi][O]2`: the Potency result in [1], in assay [2], in [3], in assay [4], in [5] and in [7] was “inactive” throughout. In addition, the Potency entry in [9] was “inactive”. Besides, the call in [6] and in assay [8] was inactive.
On to `Cc1ccc(/C(=C\CN2CCCC2)c2cccc(/C=C/C(=O)O)n2)cc1`, for which the Potency result in assay [1], in assay [2], in assay [3], in [4], in assay [5] and in assay [7] was “inactive” each time. In addition, in [9], the Potency entry was “inactive”. Moreover, the call in assay [6] and in [8] was inactive.
`COc1cc(Br)c(C[N+]2(CCOCCC3CCC4CC3C4(C)C)CCOCC2)cc1OC` (stereo not given): the Potency result in assay [1], in [2], in assay [3], in assay [4], in assay [5] and in assay [7] was “inactive” throughout. In addition, the Potency result in assay [9] is “inactive”. The compound was classed as inactive in assay [6] and in [8].
Regarding `CCCC1([C@H](O)C/C=C/[C@H]2[C@H](O)CC(=O)[C@@H]2CCCCCCC(=O)OC)CCC1`, the Potency entry in assay [1], in assay [2], in assay [3], in assay [4], in assay [5] and in assay [7] was “inactive” in each case. Besides, the Potency result in [9] is “inactive”. Also, the compound was classed as inactive in assay [6] and in assay [8].
Regarding `Cc1cc(-c2ccc(N=Nc3c(S(=O)(=O)O)cc4cc(S(=O)(=O)O)cc(N)c4c3O)c(C)c2)ccc1N=Nc1c(S(=O)(=O)O)cc2cc(S(=O)(=O)O)cc(N)c2c1O`, the Potency entry in assay [1], in [2], in assay [3], in assay [4], in assay [5] and in assay [7] was “inactive” throughout. Also, the Potency result in assay [9] was “inactive”. Besides, the outcome in [6] and in assay [8] was inactive.
On to `CC[C@@H](C(=O)O)[C@@H]1O[C@@H]([C@@H](C)[C@H](O)[C@H](C)C(=O)[C@H](CC)[C@H]2O[C@]3(C=C[C@@H](O)[C@]4(CC[C@@](C)([C@H]5CC[C@](O)(CC)[C@H](C)O5)O4)O3)[C@H](C)C[C@@H]2C)[C@@H](C)C[C@@H]1C`, for which the Potency result in assay [1], in assay [2], in assay [3], in [4], in assay [5] and in assay [7] was “inactive” throughout. Besides, in [9], the Potency result is “inactive”. In addition, the call in [6] and in assay [8] was inactive.
Consider `CCOC(=O)[C@H](CCc1ccccc1)N[C@@H](C)C(=O)N1CC2(C[C@H]1C(=O)O)SCCS2`, for which the Potency result in assay [1], in assay [2], in [3], in assay [4], in assay [5] and in assay [7] was “inactive” in each case. For the same compound, the Potency entry in assay [9] is “inactive”. For the same compound, the compound was classed as inactive in assay [6] and in assay [8].
As for `COc1ccc2c(c1)N(C[C@H](C)CN(C)C)c1ccccc1S2`, the Potency result in assay [1], in assay [2], in assay [3], in [4], in [5] and in [7] was “inactive” throughout. Moreover, the Potency result in [9] is “inactive”. Moreover, the compound was classed as inactive in assay [6] and in assay [8].
As to `CCCCC(C)(O)C/C=C/[C@H]1[C@H](O)CC(=O)[C@@H]1CCCCCCC(=O)OC` (stereo not given in full), the Potency entry in [1], in assay [2], in assay [3], in assay [4], in assay [5] and in [7] was “inactive” throughout. Moreover, the Potency result in assay [9] is “inactive”. Further, the outcome in assay [6] and in [8] was inactive.
Regarding `CC(=O)N=c1sc(S(N)(=O)=O)nn1C`, the Potency entry in assay [1], in assay [2], in assay [3], in [4], in assay [5] and in [7] was “inactive” each time. Also, in [9], the Potency entry is “inactive”. The call in [6] and in [8] was inactive.
`CCC(c1ccccc1)c1noc(CCN(CC)CC)n1` (stereo not given): the Potency result in assay [1], in [2], in assay [3], in assay [4], in assay [5] and in assay [7] was “inactive” in each case. The Potency result in [9] is “inactive”. In addition, the call in [6] and in assay [8] was inactive.
As to `CN1CCN2c3ncccc3Cc3ccccc3C2C1` (stereo not given), the Potency entry in assay [1], in assay [2], in assay [3], in assay [4], in [5] and in assay [7] was “inactive” each time. Moreover, the Potency result in assay [9] and in assay [10] was “inactive” each time. Further, the call in assay [6] and in assay [8] was inactive.
On to `CC(C)C[C@H](NC(=O)[C@@H](Cc1c[nH]c2ccccc12)NC(=O)[C@H](Cc1ccc(O)cc1)NC(=O)[C@H](CO)NC(=O)[C@H](Cc1c[nH]c2ccccc12)NC(=O)[C@H](Cc1cnc[nH]1)NC(=O)[C@@H]1CCC(=O)N1)C(=O)N[C@@H](CCCN=C(N)N)C(=O)N1CCC[C@@H]1C(=O)NCC(N)=O`, for which the Potency entry in assay [1], in assay [2], in assay [3], in [4], in assay [5] and in [7] was “inactive” each time. The Potency entry in assay [9] and in assay [10] was “inactive” each time. The outcome in assay [6] and in [8] was inactive.
On to `Nc1ncnc2c1ncn2CCOCP(=O)(O)O`, for which the Potency result in assay [1], in assay [2], in [3], in assay [4], in assay [5] and in assay [7] was “inactive” in each case. The Potency result in assay [9] and in [10] was “inactive” each time. Further, the outcome in [6] and in assay [8] was inactive.
Turning to `CC(CN1c2ccccc2Sc2ccc(S(=O)(=O)N(C)C)cc21)N(C)C` (stereo not given), the Potency result in assay [1], in assay [2], in assay [3], in [4], in assay [5] and in [7] was “inactive” in each case. Further, the Potency result in [9] and in [10] was “inactive” throughout. Moreover, the outcome in [6] and in assay [8] was inactive.
In the case of `O=C(O)[C@H](CC(=O)N1C[C@H]2CCCC[C@H]2C1)Cc1ccccc1`, the Potency entry in [1], in [2], in assay [3], in [4], in assay [5] and in assay [7] was “inactive” in each case. Moreover, the Potency result in [9] and in [10] was “inactive” in each case. Further, the compound was called inactive in assay [6] and in assay [8].
As to `CCOC(=O)COc1ccc2c(C)c(CCN(CC)CC)c(=O)oc2c1`, the Potency result in [1], in [2], in assay [3], in assay [4], in assay [5] and in assay [7] was “inactive” in each case. The Potency result in [9] and in assay [10] was “inactive” throughout. Further, the compound was called inactive in assay [6] and in [8].
